Bioassay records (PubChem BioAssay)
SKKanGAS inh = blocks kanamycin growth of S. pyogenes SKKanGAS strain; BacTiter-Glo, 6 h; inhibition, % at 7.5 µM; actives 1.3% (n = 300,000);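 active = mean replicate score, as percent of positive control median, at least 50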;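 note: strain carries kanamycin resistance gene driven by streptokinase promoter and grows in 40 µg/ml kanamycin; loss of luminescence reflects streptokinase promoter inhibition or plain growth inhibition; 0% = median of DMSO wells and 100% = positive control at its reference dose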
TIM10 inh = growth inhibitors of TIM10 yeast strain; S. cerevisiae TIM10 strain growth, BacTiter-Glo luminescence, 24 h; inhibition, % at 10 µM; actives 1.4% (n = 330,000);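 active = inhibition of 40% or more at the single tested concentration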;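 note: wild-type TIM10 isogenic control strain grown at permissive 25 °C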
NLRP3 yeast inh = inhibitors of NALP3 inflammasome in yeast; Yeast reconstituted NLRP3/ASC/caspase-1, beta-gal luminescence, 24 h; inhibition, % at 10 µM; actives 0.39% (n = 330,000); AID 2825;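 active = inhibition of 50% or more; inactive = inhibition below 50%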;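 note: plate controls were induced DMSO wells for no effect and uninduced yeast grown without galactose for full effect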
tim23-1 inh = inhibits growth of tim23-1 mutant yeast; inhibition, % at 20 µM; actives 1.3% (n = 330,000); S. cerevisiae tim23-1 growth, BacTiter-Glo luminescence, 24 h; AID 463212;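 active = growth inhibition of the mutant yeast at or above 50%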;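 note: temperature-sensitive mutant grown at 25 °C; plate controls were DMSO-treated mutant yeast for no effect and medium wells lacking yeast for full effect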
tim10-1 inh = tim10-1 yeast growth inhibition; S. cerevisiae tim10-1 ts strain growth, BacTiter-Glo, 24 h; actives 2.2% (n = 330,000); inhibition, % at 20 µM;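 active = inhibition of at least 40%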;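 note: mutant grown at 25 °C; 0% = DMSO wells with yeast and 100% = wells holding no yeast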
PfHsp90 yeast 2 = inhibits growth of yeast expressing Plasmodium falciparum Hsp90. inhibition, % at 9.4 µM. AID 504621. actives 0.32% (n = 310,000). S. cerevisiae expressing PfHsp90, BacTiter-Glo ATP, 48 h; yeast lacking PDR1 and PDR3 efflux regulators;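 active = every replicate shows inhibition above about 80%, whatever the replicate mean, limit read from the data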;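 note: 0% = DMSO neutral controls and 100% = 20 µM radicicol positive controls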
tim10-1 conf = tim10-1 yeast growth inhibition, confirmed. shares compounds with tim10-1 inh. S. cerevisiae tim10-1 ts strain growth, BacTiter-Glo, 24 h. inhibition, % at 20 µM. actives 56% (n = 7,400). AID 463213;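 active = inhibition of yeast growth at or above a set limit in either of two repeat tests at 20 µM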;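 note: tim10-1 mutant grown at permissive 25 °C to find synthetic lethal compounds; 0% = DMSO yeast wells and 100% = medium wells without yeast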
Starred values were filed as active, the others as inactive; · = no result shown. A selection: hits, their analogues and other compounds. The true share with any hit is near 4.6%.

SMILES	SKKanGAS inh	TIM10 inh	NLRP3 yeast inh	tim23-1 inh	tim10-1 inh	PfHsp90 yeast 2	tim10-1 conf
COc1ccc(NS(=O)(=O)c2cccc(NC(=O)c3cnccn3)c2)cc1Br	-4	12	8	5	33	5	·
C/C(=N\Nc1ccc([N+](=O)[O-])cc1)c1cccc(N)c1	4	4	33	26	-24	5	·
COc1cc(Cl)c(NS(=O)(=O)c2cc3[nH]c(=O)c(=O)[nH]c3cc2C)c(OC)c1	2	-3	6	-12	-23	-4	·
CCOc1ccccc1N1CCN(C(=O)Nc2ccc(F)c(Cl)c2)CC1	30	37	30	47	48*	-20	40*
Nc1nc(-c2ccccc2)cs1	2	2	20	15	4	-5	·
COc1ccc(CC(=O)N(C)CC(=O)Nc2ccc(F)cc2)cc1S(=O)(=O)N1CCOCC1	·	0	17	13	10	4	·
Cc1nn(-c2ccccc2)c(C)c1/C=N/NC(=O)c1cc(-c2ccccc2)n[nH]1	30	-22	23	14	-25	·	·
CC(C)N(Cc1ccccc1)C(=O)CN1C(=O)COc2ccc(S(=O)(=O)N3CCCCCC3)cc21	-3	16	5	19	21	7	·
Cc1nn(-c2ccccc2)c(C)c1Cc1ccc(O)cc1	-2	3	36	40	23	18	·
Cn1c(=O)c2c(nc(Oc3ccc(-c4ccccc4)cc3)n2C)n(C)c1=O	36	19	30	14	40*	-5	5
CC1(C)C2CCC(C2)C1C/C=N/NC(N)=S (stereo not drawn)	-5	17	-27	30	46*	8	-6
Cc1ccc(C(=O)N2CCN(c3ccc(NC(=O)c4ccc(Br)o4)cc3)CC2)cc1	-1	34	21	31	52*	4	31*
S=c1[nH]nc(-c2n[nH]c3c2CCC3)n1/N=C/C=C/c1ccco1	4	2	12	5	9	·	·
CSc1nc2ccc(S(=O)(=O)N3CCOCC3)cc2s1	-2	3	48	4	1	-44	·
CCOc1ccc(C(=O)/C=C/c2cc(OC)c(OC)c(OC)c2)cc1	-3	32	5	25	45*	-19	29
Cc1c(C)n(CCc2ccccc2)c2ncnc(NCCCN(C)C)c12	-5	-6	-12	12	19	17	·
COc1cc(/C=N/O)ccc1Oc1ccc([N+](=O)[O-])cc1[N+](=O)[O-]	0	25	1	35	44*	8	38*
O=C(CSc1ccc(C(F)(F)F)cn1)Nc1ccccc1	-2	2	6	6	-11	26	·
N/C(=N\OC(=O)CCCc1ccccc1)c1cccc([N+](=O)[O-])c1	2	35	-7	32	46*	5	42*
CCCNC(=O)NCCc1c(C)[nH]c2ccccc12	0	-4	-3	4	7	6	·
S=c1[nH]cc(-c2ccc(Cl)cc2)n1Cc1ccccc1	4	21	39	-14	29	-2	·
CSc1ncc(C(=O)Nc2ccc(C(C)=O)cc2)c(C)n1	7	7	-7	6	-5	9	·
COc1ccc(-c2cc(-c3ccccc3)n3ncnc3n2)cc1	-4	31	36	31	49*	2	22
Cc1[nH]n(-c2ccccc2)c(=O)c1N=Nc1c(O)cc(S(=O)(=O)N(C)C)c2ccccc12	85*	30	20	44	43*	18	21
CC(=O)c1cccc(NC(=O)c2cc(Cl)sc2Cl)c1	-4	23	-9	25	42*	-32	20
SMILES	SKKanGAS inh	TIM10 inh	NLRP3 yeast inh	tim23-1 inh	tim10-1 inh	PfHsp90 yeast 2	tim10-1 conf
CCCCc1ccc(NC(=S)NCc2cccc(OC)c2)cc1	8	33	13	17	44*	-22	30
O=C(Nc1ccccc1C(=O)N1CCCCC1)c1ccc(Cl)cc1Cl	-1	0	20	19	29	-29	·
Cc1c([N+](=O)[O-])c(C(=O)Sc2ccc(Br)cc2)nn1C	0	16	10	24	47*	0	46*
Clc1ccc(COn2c(-c3ccccc3)nc3ccccc32)cc1	7	23	17	32	24	6	·
NNC(=O)c1[nH]c2ccccc2c1-c1ccccc1	10	25	20	50	42*	-10	35*
O=[N+]([O-])c1ccc(Nc2ccc(Cl)cc2)nc1	-12	11	-14	42	59*	-9	42*
CC(C)[C@H](NC(=O)[C@H](Cc1ccccc1)n1c(=O)[nH]c2ccccc2c1=O)C(=O)N1CCC[C@@H]1C(=O)O	-2	-2	5	2	-18	2	·
CC(C#N)Sc1ccc(S(=O)(=O)N(C)C2CCCCC2)cn1 (stereo not drawn)	·	17	24	42	35	29	·
COc1cccc(C(=O)CSc2nnnn2C2CCCCC2)c1	0	11	18	46	44*	-25	37*
O=S1c2ccccc2Oc2ccccc21	·	·	·	·	·	32	·
O=C(c1ccccc1[N+](=O)[O-])n1cnc2ccccc21	-9	35	-1	7	33	9	·
CC1=NN(C(=O)c2ccc(Cn3nc(C)c(Br)c3C)cc2)C(O)(C(F)(F)F)C1 (stereo not drawn)	0	27	7	33	41*	5	22
O=[N+]([O-])c1ccc(/C=C/c2ccc3cccc([N+](=O)[O-])c3n2)cc1	-1	14	14	26	45*	27	25
Cc1ccc(C(=O)N2CCN(c3ccc(C(F)(F)F)cn3)CC2)c(C)c1	-9	20	9	49	44*	1	30
COc1ccc(CNC(=O)Cn2nc(C(F)(F)F)c3c2CCC3)cc1	3	21	6	28	42*	17	21
CCn1c(=O)n(CC)c2cc(N3CCCC3)c(NC(=O)c3cc(Br)ccc3OC)cc21	65*	4	9	40	44*	·	-3
O=Cc1ccc2ccc3cccnc3c2n1	4	9	3	30	42*	6	8
CC(=O)c1ccc(N(CC(=O)NC2CCS(=O)(=O)C2)S(=O)(=O)c2ccc(Cl)cc2)cc1 (stereo not drawn)	·	-8	14	-6	-11	27	·
O=c1c2ccccc2sc2ccc(C#CC3(O)CCCCC3)cc12	26	28	3	44	41*	-32	35*
O=C(N/N=C/C=C/c1ccco1)c1cnccn1	-2	6	28	-6	-18	29	·
